# Most compounds without a hit are left out; they make up all but 1.2% or so of the library.
# TcdB inh: TcdB glycohydrolase inhibition; TcdB glycohydrolase enzymatic assay, plate reader; inhibition, % at 9.99 µM; AID 652162; hit rate 0.24% among 350,000; in the data active = inhibition above about 10%
# Yp Topo-I inh: Y. pestis Topo-I inhibition via cleavage products; activity, % at 10 µM; hit rate 0.064% among 360,000; Y. pestis Topo-I cleavage product accumulation, plate reader; AID 504884; in the data active = activity above about 50%, passing the limit was not always enough; inconclusive = no clear call, values can overlap the other calls
# Mtb BioA inh: BioA (M. tuberculosis) enzyme inhibition; purified M. tuberculosis BioA enzyme, plate reader; inhibition, % at 9.99 µM; hit rate 0.096% among 360,000; AID 602481; in the data active = inhibition above about 40%; inconclusive = no clear call, values can overlap the other calls
# PfHsp40 yeast: restores yeast growth despite PfHsp40 toxicity; hit rate 0.68% among 340,000; growth rescue, % at 12.5 µM; S. cerevisiae expressing PfHsp40, growth rescue, ATP luminescence; AID 504582; in the data active = growth rescue above about 28%, passing the limit was not always enough; inconclusive = no clear call, values can overlap the other calls;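 also: yeast W303a lacking pdr1 and pdr3 grown in galactose medium; growth measured after three days at 30 °C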
# FadD28 binding: blocks FadD28 binding to the bisubstrate probe; hit rate 0.22% among 360,000; AID 588549; inhibition, % at 12.5 µM; fluorescence polarization; in the data active = inhibition above about 8.5%, passing the limit was not always enough; inconclusive = no clear call, values can overlap the other calls
# PrP 5UTR inh: suppresses PrP 5' UTR mRNA reporter expression | cell-based PrP 5' UTR mRNA reporter, plate reader | inhibition, % (concentration not given with the values) | hit rate 0.35% among 340,000; in the data active = inhibition above about 52%; also: 0 = median of the neutral control wells
# Starred values were filed as active, the others as inactive; ? = inconclusive; · = no result shown; ! = a repeat was not active.
SMILES,TcdB inh,Yp Topo-I inh,Mtb BioA inh,PfHsp40 yeast,FadD28 binding,PrP 5UTR inh
COc1ccc(NC(=O)Nc2ccc3c(c2)C(=O)N([C@H](C)CO)C[C@H](C)[C@@H](CN(C)S(=O)(=O)c2ccc(F)cc2)OCCCC[C@H](C)O3)cc1,0,·,-1,·,·,·
CO[C@@H](CN(C)S(=O)(=O)c1ccc(F)cc1)[C@@H](C)CN(C(=O)Nc1ccccc1F)[C@@H](C)CO,-4,·,-1,·,·,·
COc1ccc(C(=O)Oc2ccc(/C=N/Nc3ccc(Cl)c(C(=O)O)c3)cc2OC)cc1,-2,2,5,0,9.5*,-13
O=S(=O)(/C=C/c1ccccc1)NC1CCCCCCC1,·,21,·,70*,-1,-12
O=C([C@H]1[C@H](CO)[C@H]2Cn3c(ccc(-c4ccccc4F)c3=O)[C@@H]1N2C(=O)C1CC1)N1CCOCC1,0,·,-1,·,·,·
CCCCC(c1nnnn1CC1CCCO1)N1CCN(Cc2ccccc2)CC1 (stereo not given),·,10,6,-1,-1,-19
Cc1ccc(CNC(=O)CSc2ccc(-c3ccccn3)nn2)cc1,1,5,·,219*,-1,4
COc1ccc(C(=O)NCc2ccc(C)cc2)cc1S(=O)(=O)N1CCCc2ccccc21,·,-7,-2,2,9.9*,-21
Cc1ccccc1CN(C)CCS(=O)(=O)c1cc(Cl)ccc1Cl,2,48,-1,61*,-2,-34
Cc1ccc(C(=O)C(C)OC(=O)C2CCN(c3ccc(C(F)(F)F)cn3)CC2)cc1 (stereo not given),3,55*,·,1,-2,-18
CO[C@@H]1CN(C)C(=O)c2ccc(NC(=O)c3cc(C)on3)cc2OC[C@@H](C)N(C(=O)C2CC2)C[C@H]1C,0,·,3,·,·,·
O=c1[nH]nc(-c2ccc(F)cc2)cc1Cc1ccccc1,10*,18,·,2,-1,-24
NC(=S)N/N=C/c1coc2ccc(Br)cc2c1=O,0,1,1,38*,-1,-15
O=C1C2C3C=CC(C3)C2C(=O)N1CCCCN1C(=O)C2C3C=CC(C3)C2C1=O (stereo not given),·,-6,-3,-1,-1,-8
C[C@H]1CN([C@@H](C)CO)S(=O)(=O)c2ccc(-c3ccccc3)cc2O[C@H]1CN(C)Cc1ccccc1,·,·,0,·,·,·
CCCNC(=O)Nc1ccc2c(c1)C(=O)N(C)[C@H]1CC[C@H](CC(=O)NC3CCC3)O[C@@H]1CO2,14*,·,1,·,·,·
CN1CCN(C(=O)c2cc(COc3c(F)cccc3F)on2)CC1c1ccccc1 (stereo not given),1,10,-3,80*,-1,-16
Cc1nc2cc(-c3ccc(Cl)cc3)nn2c(C)c1CCC(=O)NC(C)c1ccc2c(c1)OCCO2 (stereo not given),1,30,1,2,0,40
COc1ccc(-c2oc3ccccc3c2C#Cc2cncn2C)cc1,2,19,-2,336*,0,-20
CCc1ccc(NC(=O)COC(=O)/C=C/c2c(C)nn(C3CCS(=O)(=O)C3)c2Cl)cc1 (stereo not given),1,1,·,59*,-2,-19
COc1cc(/C=N/Nc2nc3ccccc3[nH]2)ccc1O,20*,-17,2,0,2,-16
Cc1ccc(OCC(=O)N/N=C\c2c(C)[nH]n(-c3ccccc3)c2=O)c([N+](=O)[O-])c1,0,-10,0,155*,-3,-6
CCN(CC)c1ccc2nc3ccccc3[n+](CC)c2c1,·,131*,7,-1,-1,-3
COc1ccc2nc(N3C(=O)CNC3=S)sc2c1,0,-7,0,32*,-2,-56
O=S(=O)(NC1CCCCCCC1)c1ccc(F)cc1,12*,8,1,·,-4,·
SMILES,TcdB inh,Yp Topo-I inh,Mtb BioA inh,PfHsp40 yeast,FadD28 binding,PrP 5UTR inh
O=C1C(=Cc2ccco2)CCC1=Cc1ccco1,-1,-7,-1,8,13*,-8
COc1cc(/C=N/NC(=O)c2nnn(-c3nonc3N)c2C(C)C)ccc1O,13*,-7,3,0,-1,-20
COc1ccc2oc(=O)c(-c3csc(Nc4cccc(O)c4)n3)cc2c1,·,-31,-2,449*,-2,-85
CC[C@H](C)C(=O)O[C@H]1C[C@@H](C)C=C2C=C[C@H](C)[C@H](CC[C@@H]3C[C@@H](O)CC(=O)O3)[C@H]21,1,41,0,69*!,0,-14
C[C@@H]1CN([C@@H](C)CO)C(=O)c2cc(-c3cccc(F)c3)cnc2O[C@H]1CN(C)C,0,·,-1,·,·,·
C[C@@H]1CN([C@H](C)CO)S(=O)(=O)c2ccc(/C=C/c3ccccc3)cc2O[C@@H]1CN(C)C(=O)c1ccc2c(c1)OCO2,0,·,-2,·,·,·
O=C(CSc1nccn(-c2cccc(F)c2)c1=O)Nc1ccc(Cl)cc1F,-1,11,-1,173*,-2,-11
O=C(C[C@H]1CC[C@@H](NC(=O)Nc2cc(F)ccc2F)[C@H](CO)O1)Nc1ccc(-c2ccccc2)cc1,-4,·,1,·,·,·
CC(=O)c1ccc(C(=O)N(C)C2CCCN(Cc3ccccc3F)C2)s1 (stereo not given),2,-5,75*,0,-3,1
O=C1/C(=C\c2cc([N+](=O)[O-])ccc2O)SC(=S)N1Cc1ccc(Cl)cc1,6,-27,-11,0,8.6*,-34
C[C@@H](NC(=O)C[C@@H]1CC[C@@H]2[C@H](COC[C@H](O)CN2C)O1)c1ccccc1,-2,·,-2,·,·,·
COc1cc(Cn2c(-c3ccc(O)c(OC)c3)nc3ccccc32)ccc1O,15*,0,·,0,-11,-18
O=C(CSc1nccn(-c2ccc(F)c(F)c2)c1=O)NC1CCCC1,1,-9,·,-1,0,1
COCC(=O)N1[C@@H]2c3ccc(-c4ccccc4)c(=O)n3C[C@@H]2[C@@H](CO)[C@@H]1C(=O)Nc1ccccc1,0,·,4,·,·,·
COc1ccc(N)c2c1C(=O)c1ccccc1C2=O,·,-4,-1,0,-1,-28
Nc1ccc(-c2nc3ccc(N)cc3o2)cc1,11*,5,0,0,0,-13
CCOC(=O)c1c(-c2ccc(C)s2)csc1NC(=O)c1cccs1,·,-6,-2,-1,17*,-25
Cc1ccc(NC(=O)Nc2sc(=S)n(C)c2C)cc1,·,-10,0,0,11*,-24
CCCNC(=O)c1ccc2c(=O)c(O)c(-c3ccc(C)cc3)[nH]c2c1,1,4,1,-1,-2,30
C=CCc1cccc(/C=N/NC(=O)CNc2ccccc2)c1O,·,1,-1,0,-2,-22
C[C@@H]1CCCCO[C@H](CN(C)Cc2ccc(C(=O)O)cc2)[C@H](C)CN([C@H](C)CO)C(=O)c2cc(NS(=O)(=O)c3cn(C)cn3)ccc2O1,·,·,2,·,·,·
COc1cccc(S(=O)(=O)Nc2ccc3c(c2)OC[C@@H](C)NC[C@H](C)[C@H](OC)CN(C)C3=O)c1,0,·,1,·,·,·
CN(C)C(=O)[C@@H]1[C@@H](CO)[C@@H]2Cn3c(ccc(-c4ccccc4F)c3=O)[C@@H]2N1C(=O)c1cnccn1,1,·,1,·,·,·

# Screening data as filed in PubChem.
